About 7,900 targets were measured; listed, in parts, are those with a hit and a random draw of the rest. About 0.6% of all pairs of compound and target were hits. A number with no mark means an inactive call.
What was measured:
Experiment in all cases: log2 fold change, soluble protein after heating vs DMSO (PISA); higher = thermal stabilisation; K562 cells, 10 uM, 30 min; active = over 0.2 and 3.5 SD of the protein, either way, in both replicates (recomputed)
[1] = compound: CS(=O)(=O)c1ccc(-c2cnc(N)c(C(=O)Nc3ccccc3)n2)cc1
Procedure, shortened: (§1)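 Soluble protein was quantified by TMTpro 16plex LC-MS/MS after channel sums were equalised. It was obtained as the supernatant after 21,000xg for 90 min from pooled aliquots of K562 cells (2×10^6 cells/mL, 10 μM compound, 30 min) heated for 3 min across 48°C-58°C and extracted in PBS with 0.5% NP-40 at 4°C. Thermal stability values are relative to control samples and come from duplicates. They are given as log2 fold changes.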

crizotinib = compound: C[C@@H](Oc1cc(-c2cnn(C3CCNCC3)c2)cnc1N)c1c(Cl)ccc(F)c1Cl [crizotinib]
Procedure, shortened: as §1

[2] = compound: C[C@@H]1COCCN1C2=NC(=NC(=C2)C3(CC3)S(=O)(=O)C)C4=C5C=CNC5=CC=C4
Procedure, shortened: as §1

[3] = compound: C[C@H](C1=CC=C(C=C1)C(=O)NC2=C3C=CNC3=NC=C2)N
Procedure, shortened: as §1

duvelisib = compound: C[C@H](Nc1ncnc2nc[nH]c12)c1cc2cccc(Cl)c2c(=O)n1-c1ccccc1 [duvelisib]
Procedure, shortened: as §1

gandotinib = compound: Cc1cc(Nc2cc(CN3CCOCC3)c3nc(C)c(Cc4ccc(Cl)cc4F)n3n2)n[nH]1 [gandotinib]
Procedure, shortened: as §1

tozasertib = compound: Cc1cc(Nc2cc(N3CCN(C)CC3)nc(Sc3ccc(NC(=O)C4CC4)cc3)n2)n[nH]1 [tozasertib]
Procedure, shortened: as §1

[4] = compound: Cc1cc(SCc2sc(-c3ccc(C(F)(F)F)cc3)nc2C)ccc1OCC(=O)O
Procedure, shortened: as §1

doramapimod = compound: Cc1ccc(-n2nc(C(C)(C)C)cc2NC(=O)Nc2ccc(OCCN3CCOCC3)c3ccccc23)cc1 [doramapimod]
Procedure, shortened: as §1

ispinesib = compound: Cc1ccc(C(=O)N(CCCN)[C@@H](c2nc3cc(Cl)ccc3c(=O)n2Cc2ccccc2)C(C)C)cc1 [ispinesib]
Procedure, shortened: as §1

UniProt Q96JC1, sequence (Q96JC1 whole entry, looked up): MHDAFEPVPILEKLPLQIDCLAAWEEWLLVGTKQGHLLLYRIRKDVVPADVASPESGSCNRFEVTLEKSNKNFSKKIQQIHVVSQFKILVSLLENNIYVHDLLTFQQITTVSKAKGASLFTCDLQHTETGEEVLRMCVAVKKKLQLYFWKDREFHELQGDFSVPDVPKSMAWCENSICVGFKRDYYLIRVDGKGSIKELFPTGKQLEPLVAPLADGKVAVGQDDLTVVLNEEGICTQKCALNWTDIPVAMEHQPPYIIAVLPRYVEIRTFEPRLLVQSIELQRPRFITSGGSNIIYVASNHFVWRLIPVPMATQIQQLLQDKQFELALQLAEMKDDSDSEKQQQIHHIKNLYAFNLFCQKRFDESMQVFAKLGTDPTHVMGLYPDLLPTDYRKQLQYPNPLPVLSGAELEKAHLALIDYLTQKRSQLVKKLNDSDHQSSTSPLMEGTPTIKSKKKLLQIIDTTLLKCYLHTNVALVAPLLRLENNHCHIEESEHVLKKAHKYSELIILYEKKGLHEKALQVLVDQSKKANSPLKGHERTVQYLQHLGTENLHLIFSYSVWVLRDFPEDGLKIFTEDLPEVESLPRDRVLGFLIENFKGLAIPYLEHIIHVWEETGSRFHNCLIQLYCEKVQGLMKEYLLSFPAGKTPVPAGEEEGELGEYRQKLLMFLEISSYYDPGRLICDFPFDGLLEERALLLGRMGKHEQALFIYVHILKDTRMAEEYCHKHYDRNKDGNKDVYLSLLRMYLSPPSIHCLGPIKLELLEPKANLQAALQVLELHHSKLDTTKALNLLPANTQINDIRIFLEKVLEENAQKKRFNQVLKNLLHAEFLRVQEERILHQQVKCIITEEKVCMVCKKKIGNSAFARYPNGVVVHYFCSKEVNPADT
UniProt Q641Q2, sequence (Q641Q2 whole entry, looked up): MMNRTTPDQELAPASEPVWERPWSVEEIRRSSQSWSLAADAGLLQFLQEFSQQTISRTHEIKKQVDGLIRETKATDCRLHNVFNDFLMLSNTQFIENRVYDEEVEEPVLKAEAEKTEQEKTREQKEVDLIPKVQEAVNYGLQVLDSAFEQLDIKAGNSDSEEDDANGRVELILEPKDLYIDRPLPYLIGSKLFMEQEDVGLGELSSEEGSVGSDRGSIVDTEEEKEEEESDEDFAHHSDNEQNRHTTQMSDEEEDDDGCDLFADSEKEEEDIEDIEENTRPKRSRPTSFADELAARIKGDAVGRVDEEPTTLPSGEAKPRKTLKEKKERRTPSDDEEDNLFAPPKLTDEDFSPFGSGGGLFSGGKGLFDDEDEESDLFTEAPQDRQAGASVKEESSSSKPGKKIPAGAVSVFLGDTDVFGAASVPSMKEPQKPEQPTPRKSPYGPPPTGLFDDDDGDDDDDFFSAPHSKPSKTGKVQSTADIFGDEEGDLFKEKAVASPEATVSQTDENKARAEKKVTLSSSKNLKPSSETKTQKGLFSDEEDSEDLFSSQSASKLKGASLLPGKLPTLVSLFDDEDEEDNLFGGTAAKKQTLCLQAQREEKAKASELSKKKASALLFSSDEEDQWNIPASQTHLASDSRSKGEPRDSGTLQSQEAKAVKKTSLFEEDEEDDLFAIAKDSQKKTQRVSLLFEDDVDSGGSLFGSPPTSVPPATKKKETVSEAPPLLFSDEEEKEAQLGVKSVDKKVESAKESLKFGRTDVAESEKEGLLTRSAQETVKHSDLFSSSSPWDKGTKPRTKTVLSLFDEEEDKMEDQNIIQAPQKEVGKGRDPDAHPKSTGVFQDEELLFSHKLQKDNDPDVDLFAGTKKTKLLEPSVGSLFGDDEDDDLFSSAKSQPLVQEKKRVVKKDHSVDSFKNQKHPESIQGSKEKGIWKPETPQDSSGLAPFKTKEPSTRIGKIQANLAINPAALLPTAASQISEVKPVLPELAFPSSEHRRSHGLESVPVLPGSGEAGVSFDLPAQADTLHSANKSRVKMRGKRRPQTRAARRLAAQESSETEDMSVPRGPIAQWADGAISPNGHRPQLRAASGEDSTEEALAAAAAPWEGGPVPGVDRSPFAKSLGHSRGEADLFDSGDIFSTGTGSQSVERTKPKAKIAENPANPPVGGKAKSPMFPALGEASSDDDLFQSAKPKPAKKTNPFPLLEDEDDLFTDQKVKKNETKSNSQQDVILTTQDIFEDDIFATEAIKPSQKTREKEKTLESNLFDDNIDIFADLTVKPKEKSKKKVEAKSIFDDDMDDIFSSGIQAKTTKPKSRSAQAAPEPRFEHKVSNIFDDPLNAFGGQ
UniProt Q7Z392, sequence (Q7Z392 whole entry, looked up): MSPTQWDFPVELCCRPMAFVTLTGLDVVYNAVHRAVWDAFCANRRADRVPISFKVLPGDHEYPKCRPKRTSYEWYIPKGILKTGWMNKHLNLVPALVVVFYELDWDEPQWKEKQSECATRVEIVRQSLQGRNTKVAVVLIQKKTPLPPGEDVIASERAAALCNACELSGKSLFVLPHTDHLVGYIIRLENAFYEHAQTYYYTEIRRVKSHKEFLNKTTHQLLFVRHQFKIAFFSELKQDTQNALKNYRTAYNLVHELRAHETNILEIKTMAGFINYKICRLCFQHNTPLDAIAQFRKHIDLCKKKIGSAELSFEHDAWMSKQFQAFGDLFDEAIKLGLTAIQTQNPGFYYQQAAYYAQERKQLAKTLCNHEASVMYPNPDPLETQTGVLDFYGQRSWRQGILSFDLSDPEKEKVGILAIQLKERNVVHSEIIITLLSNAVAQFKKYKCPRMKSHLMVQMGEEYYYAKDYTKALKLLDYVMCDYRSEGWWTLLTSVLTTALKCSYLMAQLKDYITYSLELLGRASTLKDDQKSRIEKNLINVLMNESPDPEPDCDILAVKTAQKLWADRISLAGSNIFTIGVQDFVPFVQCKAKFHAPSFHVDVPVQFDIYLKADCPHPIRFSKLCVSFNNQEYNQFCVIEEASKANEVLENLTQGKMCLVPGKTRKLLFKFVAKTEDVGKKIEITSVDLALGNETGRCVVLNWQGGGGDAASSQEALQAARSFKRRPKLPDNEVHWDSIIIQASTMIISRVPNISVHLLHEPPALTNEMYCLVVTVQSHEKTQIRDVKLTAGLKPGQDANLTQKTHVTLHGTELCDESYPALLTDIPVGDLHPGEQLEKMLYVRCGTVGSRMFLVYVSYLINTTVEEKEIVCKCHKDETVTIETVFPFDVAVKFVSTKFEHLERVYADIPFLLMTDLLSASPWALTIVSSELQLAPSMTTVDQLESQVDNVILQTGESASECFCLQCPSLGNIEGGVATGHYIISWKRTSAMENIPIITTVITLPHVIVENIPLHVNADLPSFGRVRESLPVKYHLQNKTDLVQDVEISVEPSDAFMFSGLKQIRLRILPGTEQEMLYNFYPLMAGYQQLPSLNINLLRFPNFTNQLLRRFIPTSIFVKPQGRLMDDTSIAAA
WASHC2C, A0A096LPC5, sequence (A0A096LPC5 whole entry, looked up): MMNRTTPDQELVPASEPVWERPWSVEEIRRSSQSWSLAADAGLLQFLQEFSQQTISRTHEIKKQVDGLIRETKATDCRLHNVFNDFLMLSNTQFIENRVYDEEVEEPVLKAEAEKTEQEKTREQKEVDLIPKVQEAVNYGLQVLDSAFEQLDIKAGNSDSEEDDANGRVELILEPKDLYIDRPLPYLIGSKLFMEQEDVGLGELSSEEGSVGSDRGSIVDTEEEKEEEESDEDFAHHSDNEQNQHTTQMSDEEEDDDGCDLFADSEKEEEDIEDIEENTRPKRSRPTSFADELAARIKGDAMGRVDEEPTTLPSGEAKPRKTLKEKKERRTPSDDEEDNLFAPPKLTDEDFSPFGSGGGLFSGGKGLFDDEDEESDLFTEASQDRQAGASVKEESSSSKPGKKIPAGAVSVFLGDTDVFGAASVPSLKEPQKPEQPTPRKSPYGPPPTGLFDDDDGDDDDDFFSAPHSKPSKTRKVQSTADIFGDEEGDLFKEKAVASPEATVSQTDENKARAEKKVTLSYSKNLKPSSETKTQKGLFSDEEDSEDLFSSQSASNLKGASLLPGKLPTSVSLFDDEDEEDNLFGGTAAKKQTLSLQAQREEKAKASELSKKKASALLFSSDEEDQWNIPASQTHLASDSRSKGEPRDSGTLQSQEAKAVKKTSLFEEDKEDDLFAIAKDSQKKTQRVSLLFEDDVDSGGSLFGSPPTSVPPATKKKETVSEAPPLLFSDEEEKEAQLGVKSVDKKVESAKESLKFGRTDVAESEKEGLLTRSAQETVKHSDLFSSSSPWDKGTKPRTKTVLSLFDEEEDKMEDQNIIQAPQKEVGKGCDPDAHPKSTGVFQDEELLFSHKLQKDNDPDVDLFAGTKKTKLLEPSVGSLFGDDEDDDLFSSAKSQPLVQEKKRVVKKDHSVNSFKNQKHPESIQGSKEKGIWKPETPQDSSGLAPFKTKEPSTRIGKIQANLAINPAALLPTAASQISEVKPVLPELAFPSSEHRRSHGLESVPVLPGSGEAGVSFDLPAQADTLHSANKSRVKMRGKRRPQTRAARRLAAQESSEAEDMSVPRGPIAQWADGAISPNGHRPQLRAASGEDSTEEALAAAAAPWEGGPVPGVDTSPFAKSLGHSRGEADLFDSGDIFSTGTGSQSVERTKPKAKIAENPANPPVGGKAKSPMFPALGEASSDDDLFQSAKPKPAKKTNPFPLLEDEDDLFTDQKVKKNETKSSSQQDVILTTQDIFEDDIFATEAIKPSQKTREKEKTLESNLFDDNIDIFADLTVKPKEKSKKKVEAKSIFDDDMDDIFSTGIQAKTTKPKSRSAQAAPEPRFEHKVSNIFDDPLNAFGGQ
UniProt Q9NP79, sequence (Q9NP79 whole entry, looked up): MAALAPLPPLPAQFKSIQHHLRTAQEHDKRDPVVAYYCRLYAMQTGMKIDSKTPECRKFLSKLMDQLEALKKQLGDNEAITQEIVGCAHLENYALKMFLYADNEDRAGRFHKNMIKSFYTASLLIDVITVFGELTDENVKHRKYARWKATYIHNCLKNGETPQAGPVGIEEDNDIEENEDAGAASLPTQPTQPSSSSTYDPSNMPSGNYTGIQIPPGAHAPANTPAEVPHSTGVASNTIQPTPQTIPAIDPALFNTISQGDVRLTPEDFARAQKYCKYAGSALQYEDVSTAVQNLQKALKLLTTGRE
UniProt Q8N4H5, sequence (Q8N4H5 whole entry, looked up): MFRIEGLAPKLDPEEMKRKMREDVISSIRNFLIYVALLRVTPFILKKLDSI

Row | Target | log2 fold change [1] | log2 fold change (crizotinib) | log2 fold change [2] | log2 fold change [3] | log2 fold change (duvelisib) | log2 fold change (gandotinib) | log2 fold change (tozasertib) | log2 fold change [4] | log2 fold change (doramapimod) | log2 fold change (ispinesib)
1 | USP25 isoform 3 (UniProt Q9UHP3) | 0.042 | -0.003 | -0.017 | -0.062 | 0.05 | -0.024 | 0.036 | 0.021 | 0.007 | -0.025
2 | VTA1 (UniProt Q9NP79) | 0.032 | -0.049 | 0.056 | -0.019 | 0.019 | -0.127 | 0.004 | 0.057 | -0.021 | -0.014
3 | WRB (UniProt O00258) | -0.031 | 0.057 | 0.036 | -0.028 | -0.094 | -0.053 | -0.016 | 0.067 | 0.015 | 0.029
4 | WASHC2A (UniProt Q641Q2) | 0.025 | -0.28 (active) | -0.033 | 0.137 | -0.061 | 0.012 | 0.062 | -0.047 | 0.062 | -0.229
5 | TOMM5 isoform 2 (UniProt Q8N4H5) | 0.043 | 0.139 | 0.124 | -0.053 | 0.075 | 0.136 | -0.008 | -0.023 | -0.078 | -0.051
6 | VPS11 (UniProt Q9H270) | 0.009 | -0.373 (active) | -0.039 | 0.054 | -0.016 | -0.111 | 0.034 | 0.095 | -0.029 | -0.226
7 | XRCC6 (UniProt P12956) | 0.013 | -0.064 | 0.088 | -0.042 | 0.016 | -0.149 | 0.075 | 0.091 | -0.05 | -0.039
8 | UHRF1BP1 (UniProt Q6BDS2) | 0.003 | 0.086 | 0.001 | -0.009 | 0.124 | -0.004 | -0.014 | -0.014 | 0.014 | 0.12
9 | WDR41 (UniProt Q9HAD4) | 0.01 | -0.093 | -0.064 | -0.064 | 0.013 | -0.035 | -0.002 | -0.02 | -0.042 | -0.172
10 | VPS39 (UniProt Q96JC1) | -0.037 | -0.239 (active) | 0.026 | 0.021 | 0.011 | -0.126 | -0.033 | 0.025 | 0.008 | -0.187
11 | TSFM (UniProt P43897) | -0.083 | 0.171 | 0.152 | -0.104 | 0.044 | -0.083 | -0.033 | 0.095 | -0.095 | 0.398 (active)
12 | TRMT10C (UniProt Q7L0Y3) | 0.045 | 0.03 | 0.109 | -0.013 | 0.024 | -0.072 | 0 | 0.069 | -0.008 | 0.017
13 | TRMT61A (UniProt Q96FX7) | -0.017 | -0.046 | -0.201 | 0.168 | -0.004 | 0.168 | -0.016 | 0.106 | 0.011 | -0.093
14 | UBE4B isoform 4 (UniProt O95155) | 0.016 | -0.013 | 0.012 | -0.015 | 0.012 | -0.048 | 0.035 | 0.019 | -0.048 | 0
15 | TNPO1 (UniProt Q92973) | -0.008 | -0.034 | 0.058 | -0.116 | 0.002 | -0.128 | 0.052 | 0.011 | -0.034 | -0.113
16 | TRMT2A (UniProt Q8IZ69) | -0.034 | -0.016 | -0.072 | 0.152 | -0.041 | 0.019 | 0.063 | 0.045 | 0.07 | -0.122
17 | TXNL1 (UniProt O43396) | 0.027 | 0.067 | -0.01 | -0.028 | 0.013 | -0.076 | 0.038 | 0.068 | -0.049 | 0.07
18 | TXN2 (UniProt Q99757) | -0.001 | 0.128 | -0.047 | -0.317 (active) | 0.031 | 0.105 | 0.009 | -0.026 | -0.034 | 0.028
19 | WASHC2C, A0A096LPC5 | -0.078 | -0.363 | 0.031 | 0.025 | 0.15 | 0.189 | 0.007 | -0.053 | 0.02 | -0.135
20 | TRAPPC11 (UniProt Q7Z392) | -0.004 | 0.008 | 0.051 | 0.075 | 0.043 | -0.047 | 0.021 | 0.1 | 0.028 | -0.079
21 | UPF3B (UniProt Q9BZI7) | 0 | 0.091 | -0.63 | 0.542 | -0.125 | 0.452 | 0.071 | 0.064 | 0.295 | -0.222
22 | VPS16 (UniProt Q9H269) | 0.035 | -0.105 | -0.09 | 0.08 | 0.023 | -0.163 | 0.033 | 0.092 | 0.085 | -0.239
23 | TMTC3 (UniProt Q6ZXV5) | 0.054 | -0.088 | -0.052 | 0.072 | -0.017 | -0.039 | -0.012 | 0.038 | 0.018 | -0.188
24 | TMEM192 (UniProt Q8IY95) | 0.074 | -0.45 (active) | 0.043 | 0.04 | 0.026 | 0.059 | -0.008 | -0.022 | 0.024 | -0.318 (active)
25 | XPNPEP3 (UniProt Q9NQH7) | 0.06 | -0.013 | 0.011 | -0.001 | 0.059 | -0.033 | -0.034 | 0.034 | 0.065 | -0.046
26 | TUT4 (UniProt Q5TAX3) | 0.069 | 0.075 | -0.286 | 0.095 | 0.166 | 0.024 | 0.044 | 0.195 | -0.003 | -0.124
27 | UBE2J1 (UniProt Q9Y385) | 0.06 | -0.172 | 0.026 | -0.043 | 0.179 | -0.151 | 0.026 | -0.01 | -0.26 | -0.016
28 | TXNIP (UniProt Q9H3M7) | 0.05 | -0.36 | -0.103 | -0.188 | 0.03 | -0.068 | -0.06 | 0.01 | 0.113 | -0.087
29 | WEE1 (UniProt P30291) | -0.3 | -0.025 | -1.07 (active) | 0.094 | 0.026 | 0.247 | -0.5 | -0.049 | 0.026 | 0.046
30 | TMEM120A (UniProt Q9BXJ8) | -0.137 | 0.096 | 0.175 | -0.11 | -0.009 | -0.125 | -0.01 | -0.055 | -0.077 | 0.033
